The structures appear in SMILES notation. The whole screen tested about 320,000 compounds, of which about 3,100 (0.97%) were called active. The entries come from a sample that favours actives as a whole. Unmarked numbers belong to inactive results.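 The calls were made as follows: active = mean replicate inhibition of at least 70% and a set share of replicates each scoring 70 or more; inconclusive = meets just one of the two criteria; inactive = fails both criteria.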

Chain of Scavenger receptor class B member 1 (Mus musculus) (Q61009 whole entry, looked up): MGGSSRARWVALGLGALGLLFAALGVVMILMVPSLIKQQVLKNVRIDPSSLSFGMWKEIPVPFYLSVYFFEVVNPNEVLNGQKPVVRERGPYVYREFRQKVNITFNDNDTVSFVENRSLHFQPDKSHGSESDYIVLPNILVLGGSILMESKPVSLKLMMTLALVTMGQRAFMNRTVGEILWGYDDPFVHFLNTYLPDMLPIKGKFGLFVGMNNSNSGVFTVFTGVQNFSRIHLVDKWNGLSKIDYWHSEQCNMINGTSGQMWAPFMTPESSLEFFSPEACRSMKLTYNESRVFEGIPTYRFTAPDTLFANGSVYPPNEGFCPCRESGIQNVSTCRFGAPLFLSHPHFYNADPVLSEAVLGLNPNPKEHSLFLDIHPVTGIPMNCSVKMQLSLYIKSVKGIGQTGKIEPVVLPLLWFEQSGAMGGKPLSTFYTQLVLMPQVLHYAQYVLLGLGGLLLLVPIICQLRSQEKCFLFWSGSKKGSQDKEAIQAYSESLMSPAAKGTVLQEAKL

This assay has as its target Scavenger receptor class B member 1 (Mus musculus) (UniProt Q61009). Kind of assay: inhibitors of SR-BI mediated HDL lipid uptake, primary screen, ldlA[mSR-BI] cells, fluorescence, single point (AID 488896).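 Also: 0% = median of neutral control wells and 100% = median of positive control wells.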 Particulars: ldlA[mSR-BI] CHO cells, DiI-HDL uptake fluorescence, 3 h; at 12.5 µM; stronger effect = higher value.
In the case of `O=C1COc2c1ccc(O)c2O`, the inhibition was -17.3%.
With `COc1cc(OC)cc(-c2nnc(N(C)C(=O)c3ccncc3)s2)c1` the figure was 45%; with `CCOC(=O)C1(O)CC(C)=NN1C(=O)c1cccc(Br)c1` (configuration not stated), 5.6%; with `COc1ccc(C(CNC(=O)c2cc(S(=O)(=O)Nc3cccc(C)c3)ccc2C)N2CCCC2)cc1` (configuration not stated), -20.9%.
`CCOc1ccc(C(C)=O)cc1COC(=O)CN1C(=O)NC2(CCCC2)C1=O`: the inhibition was 28.5%.
Turning to `CC(=O)Nc1ccc(NC(=O)COc2ccccc2C(=O)Nc2cccc(Cl)c2Cl)cc1`, the inhibition was 63.3%.
With `CC(=NNC(=O)c1ccncc1)c1ccc(Cl)c(Cl)c1`, the inhibition was 6.02%.
Turning to `O=C(N/N=C/c1cccnc1)c1cc2ccccc2cc1O`, the inhibition was 25.7%.
In the case of `Cc1nc2ccccc2c(C(=O)O)c1-c1ccccn1`, the inhibition is -15.2%.
The value for `CC(C)(C)OC(=O)N1CCC(C(=O)Nc2cccc(C(=O)NCCc3ccccc3)c2)CC1` was 52.6%.
Take `O=C(OC12CC3CC(CC(C3)C1)C2)c1ccc(NCc2cc(O)ccc2O)cc1`: the inhibition was 5.77%.
Consider `N#C/C(=C\C1=C(N2CCOCC2)C(=C\c2ccccc2)/CC1)C(=O)Nc1ccccc1F`, for which the inhibition was 83.9% (active).
`CNN/C(N=Cc1ccc([N+](=O)[O-])s1)=N\S(=O)(=O)c1cc(C)c(Cl)cc1SCc1ccccc1`: the inhibition was -9.94%.
In the case of `O=C(O)C(c1cccs1)C1(O)CCCCC1` (configuration not stated), the inhibition was -15.2%.
For the compound `O=C(NCC1CCCCC1)NCC1CCCCC1`, the inhibition is -12.9%.
Consider `CCCC(=O)N1CCN(c2nnc(-c3ccc(C)cc3)c3ccccc23)CC1`, for which the inhibition is 76.8% (active).
The value for `O=C(O)c1ccccc1-c1ccccc1C(=O)Nc1nccs1` was -17.5%; that for `CCOc1ccc(NC(=O)CN(C)C(=O)CCSc2ccc(F)cc2)cc1OCC` was 39.6%.
As to `COc1ccc(-c2nc3c(s2)CCc2onc(-c4ccc(OC)cc4)c2-3)cc1`, the inhibition is 75.1% (active).
On to `O=C(CNC(=O)c1cccnc1)N/N=C/c1cccnc1`, for which the inhibition was -11%.
For the compound `CC(C=Cc1ccccc1)=NNS(=O)(=O)c1ccc([N+](=O)[O-])cc1`, the inhibition is -6.47%.
Take `CC1=C(C)CC(C(=O)NNC(=O)c2ccccc2O)C(C(=O)O)C1` (configuration not stated): the inhibition is 13.9%.
With `Cc1ccc2occ(/C=N/NC(=O)c3ccccc3C)c(=O)c2c1`, the inhibition is -16.4%.
Consider `C/C(=N/NC(=O)c1ccc(NC(=O)c2ccc(F)cc2)cc1)c1ccccc1`, for which the inhibition was 88.8% (active).
As to `CN(C(=O)c1cccc(NC(=O)Cc2ccc(NC(=O)C3CCCN(C(=O)C4CCCC4)C3)cc2)c1)C1CCC1` (configuration not stated), the inhibition was 86.9% (active).
On to `COc1cc(C(=O)NCC2(c3ccccc3)CCCC2)ccc1OC(C)C`, for which the inhibition is 3.63%.
With `Cc1cccc(NC(=S)N2CCC(C(=O)c3ccc(F)cc3)CC2)c1` the figure was 14.1%.
For `O=C(COC(=O)c1cc(S(=O)(=O)N2CCCCC2)ccc1Cl)NCc1ccco1`, the inhibition is 17.2%.
As for `CCCN(C(=O)COC(=O)CNS(=O)(=O)c1ccc(NC(C)=O)cc1)C1CCS(=O)(=O)C1` (configuration not stated), the inhibition was -1.04%.
As to `COc1ccc(OC)c(Nc2nc(-c3ccc(O)c(O)c3)cs2)c1`, the inhibition is 108% (active).
With `C[C@@H]1ON(C)[C@H]2C[C@H]3c4cc(N5CCN(C)CC5)ccc4CCN3C(=O)[C@@H]12` the figure was -19.4%.
In the case of `Cc1nc2ccc(NC(=O)c3cccc(S(=O)(=O)N4CCOCC4)c3)cc2s1`, the inhibition is 72.3% (active).
`COc1ccccc1N1CCN(C(=O)c2cc3c(-c4ccc(Cl)cc4)nn(C)c3s2)CC1`: the inhibition was 58.4%.
Turning to `Nc1ncnc2c1cnn2C1CC(O)C(CO)O1` (configuration not stated), the inhibition is -3.29%.
The value for `O=c1ccn([C@@H]2O[C@H](CNS(=O)(=O)c3cc4ccccc4s3)[C@@H](O)[C@H]2O)c(=O)[nH]1` was -11%; that for `COc1ccc(CCNC(=O)c2ccc(NC(=O)CC3SC(N4CCCCC4)=NC3=O)cc2)cc1OC` (configuration not stated) was 66.6%; that for `COC(=O)Cc1c(-c2[nH]c3ccccc3c2CC(=O)OC)[nH]c2ccccc12` was 37.9%.
Consider `CC(C)(C)c1ccc(C(=O)NCCC(=O)NCc2ccco2)cc1`, for which the inhibition was -4.1%.
Consider `Cc1ccc(S(=O)(=O)n2oc(=O)c(C3CCCCC3)c2N)cc1`, for which the inhibition is -8.19%.
For the compound `O=C(OCCOc1ccccc1Cl)c1cc(S(=O)(=O)N2CCCCC2)ccc1N1CCOCC1`, the inhibition is -9.43%.
For `CCCCN1CC(COCc2ccccc2)OCCS1(=O)=O` (configuration not stated), the inhibition is -17.3%.
The value for `COc1ccc(Cl)cc1C=CC=Nc1ccc(S(N)(=O)=O)cc1` was -39.7%; that for `CCOc1ccc(-n2c(SCC(=O)Nc3cc(C(=O)O)ccc3Cl)nc3ccccc3c2=O)cc1` was -14%.
`NS(=O)(=O)c1ccc(CCNC(=O)c2ccc(Cl)c(S(=O)(=O)N3CCCCCC3)c2)cc1`: the inhibition was 32.8%.
As for `CC(C)(C)c1cc(C(=O)NN)n(Cc2ccc(Cl)cc2Cl)n1`, the inhibition is 80.1% (active).
Consider `CCOc1ccc(NC(=O)N2CCN(CC)CC2)cc1`, for which the inhibition was -5.71%.
`CC(C)CN(C(=O)COC(=O)c1ccc(Cl)c(N)c1)c1c(N)n(Cc2ccccc2)c(=O)[nH]c1=O`: the inhibition is 21.7%.
In the case of `COc1ccc(/C(C)=N\NC(=O)c2ccc(-c3ccccc3)cc2)c(F)c1`, the inhibition is 67.1%.
Turning to `COc1cccc(C(=O)NCCS(=O)(=O)NCC2CCCO2)c1` (configuration not stated), the inhibition is -26.7%.
`CN(CCc1ccccc1)C(=O)c1cccc(NC(=O)Cc2cccc(NC(=O)C3CCCN(C(=O)C4CCC4)C3)c2)c1` (configuration not stated): the inhibition is 26.9%.
`CCOC(=O)[C@H]1[C@H]2COc3ccc(Br)cc3[C@@H]2N2C(=O)CN(C)C(=O)[C@@]12C`: the inhibition is -11.5%.
The value for `O=C(O)/C=C\C(=O)Nc1ccc(OCc2ccccc2)cc1` was -11.2%.
With `O=C(Nc1cccc(NC(=O)N2CCN(c3ccccc3)CC2)c1)N1CCN(c2ccccc2)CC1`, the inhibition is 86% (active).
For the compound `COc1ccc(NS(=O)(=O)c2ccc(N3CCOCC3)c(NC(=O)/C=C/C(=O)O)c2)cc1`, the inhibition was -22.2%.
For `N#CCc1c[nH]c2ccc([N+](=O)[O-])cc12`, the inhibition is -13.4%.
As to `CC1=CC(C)(C)N(C(=O)CSc2nccn2C)c2cc(C)ccc21`, the inhibition was -2.67%.
Take `CC(C)c1cc(N=O)cc(C(C)C)c1O`: the inhibition is -19.1%.
`Nc1ccc2c(c1)C(O)c1ccc(Cl)cc1-2` (configuration not stated): the inhibition was -14.5%.
Take `COc1ccc(OCC(=O)Nc2ccc(N3CCC(C)CC3)cc2)cc1`: the inhibition is 65.5%.
Turning to `COC(=O)C1=CN(c2ccc(F)c(F)c2)C=C(C(=O)OC)C1c1ccc([N+](=O)[O-])cc1`, the inhibition was 71.8% (active).
With `CCOC(=O)c1ccc(NC(=S)N2CCCC2)cc1` the figure was -10.4%.
For `CC(C)(C)S(=O)(=O)N1Cc2cc(CO)cc(CCO)c2[C@H]1CCO`, the inhibition was 2.47%.
The value for `CC(C)OCCCNC(=O)c1ccc(C2SCC(=O)N2Cc2ccco2)cc1` (configuration not stated) was 75.6% (active); that for `COc1cccc(NC(=O)CN2CCN(CC(=O)Nc3ccccc3Cl)CC2)c1` was 19.8%; that for `COc1ccccc1/C=N/Nc1nc(C)c(C(C)=O)s1` was 24.4%.
For the compound `Cc1cc([N+](=O)[O-])ccc1NC(=O)c1ccc(NC(=O)C(C)C)cc1`, the inhibition was 74.9% (active).
On to `C(=N\N1CCN(c2ccccn2)CC1)/C1=C(N2CCOCC2)C(=C/c2ccccc2)/CC1`, for which the inhibition was 95.8% (active).
With `CCOc1ccc(-c2nnn(CC(=O)N3CCN(c4ccc(F)cc4)CC3)n2)cc1OCC` the figure was 48.2%; with `C[n+]1cccc(C(=O)O)c1`, -14.9%; with `Nc1nc(-c2ccccc2)cc(-c2ccccc2)n1`, 9.59%.
With `COc1ccc(/C=C/C(=O)OCC(=O)N2CCN(S(=O)(=O)c3ccc(C)cc3C)CC2)cc1OC` the figure was 71.9% (active).
In the case of `CC1(C)Cc2cccc(OCC(=O)NCc3ccccc3)c2O1`, the inhibition was 3.02%.
Regarding `CC(=O)OCC1(O)CC23CCC4c5ccoc5CCC4(C)C2CCC1C3` (configuration not stated), the inhibition is 30.4%.
The value for `CCN1C[C@@H]2[C@@H]3C(=O)N(Cc4ccccc4)C(=O)[C@@H]3[C@](C)(C1=O)N2C(=O)c1ccc(C(C)(C)C)cc1` was -30.1%.
The value for `COc1ccc2sc(-c3ccc(N(C)C)cc3)c(-c3ccc4cc[nH]c4c3)c2c1` was 85% (active); that for `CCOC(=O)/C(=N\Nc1ccccc1[N+](=O)[O-])c1csc(Nc2ccccc2)n1` was 106% (active).
For `O=C(NN=Cc1ccccc1O)NN=Cc1ccccc1O`, the inhibition is 79.8% (active).
For the compound `CSc1ncnc2c1ncn2CC(=O)C1CCC2C3CCC4=CC(=O)CCC4(C)C3CCC12C` (configuration not stated), the inhibition was -12.4%.
With `Oc1c(Cl)cc(Cl)c(Cl)c1Cc1c(O)c(Cl)cc(Cl)c1Cl` the figure was 78.2% (active); with `CN(C)C(CNC(=O)c1cc2ccccc2o1)c1ccccc1` (configuration not stated), 6.69%.
With `CCN1C(=O)/C(=C\N2CCN(c3cccc(Cl)c3)CC2)SC1=S` the figure was 8.1%; with `O=C(NN=C1CCC(=NNC(=O)c2cccnc2)CC1)c1cccnc1`, -14%.
With `CC1CCCC(NC(=O)c2cc(S(=O)(=O)N3CCCCC3)ccc2Cl)C1C` (configuration not stated) the figure was 11.2%; with `C[C@H](O)[C@@H]1C(=O)N2CCc3ccc(N4CCOCC4)cc3[C@@H]2C[C@@H]1N(C)C(=O)C(C)(C)C`, -2.83%; with `COc1ccc(CNC2CCCCC2)cc1`, -32.1%.
Take `COc1cccc(CC(=NO)c2cccc(OC)c2)c1`: the inhibition was 2.96%.
For the compound `COc1ccc(CC(=O)Nc2nc(-c3ccc(F)c(F)c3)cs2)cc1OC`, the inhibition is 29.1%.
On to `O=C(O)c1ccc(S(=O)(=O)c2ccccc2)s1`, for which the inhibition was -1.03%.
Take `CCN1CCN(c2c(Cl)cccc2NC(=O)c2ccc(Br)o2)CC1`: the inhibition is 33.7%.
Regarding `O=C(Cc1ccc(Cl)cc1)c1ccccc1`, the inhibition was 1.95%.
The value for `Cc1ncc(CO)c(/C=N/NC(=O)c2cccc(S(=O)(=O)N3CCCC3)c2)c1O` was 84.8% (active); that for `Cc1ccc(OC(=O)CCC(=O)Nc2ccc(Br)cc2)cc1` was -15.2%.

(Values after PubChem BioAssay AID488896 (Broad Institute, 2010).)
